Conditions in all cases: mRNA level, 48 h; actives raise or lower the signal
Read-out in assay [1]: Cytochrome P450 7A1 (Homo sapiens) (UniProt P22680)
Put plainly: LTEA_HepaRG_CYP7A1: Life Technologies and Expression Analysis (LTEA) Assay for Cytochrome P450 7A1 (CYP7A1) using HepaRG (AID 2283496). An outline of the steps:
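HepaRG, 48 h exposure, 8-pt half-log series from 100 uM, 0.5% DMSO vehicle, duplicates. Readout: TaqMan qRT-PCR mRNA vs three housekeeping genes; bidirectional curve fit against DMSO baseline.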

Read-out in assay [2]: Glutathione S-Transferase (GSTA2), GSTA2 (gene 2939)
Put plainly: LTEA_HepaRG_GSTA2: Life Technologies and Expression Analysis (LTEA) Assay for Glutathione S-Transferase (GSTA2) using HepaRG (AID 2283497). Summed up:
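GSTA2 transcript levels came from Fluidigm TaqMan qRT-PCR normalized to three housekeeping genes, fitted in both directions against DMSO. HepaRG cultures received chemicals for 48 h in serum-free induction medium (0.5% DMSO), 8 half-log concentrations up to 100 uM, duplicate.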

Read-out in assay [3]: Glutamate-cysteine ligase catalytic (GCLC), GCLC (gene 2729)
Put plainly: LTEA_HepaRG_GCLC: Life Technologies and Expression Analysis (LTEA) Assay for Glutamate-cysteine ligase catalytic (GCLC) using HepaRG (AID 2283498). Summed up:
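Expression by TaqMan qRT-PCR, normalized to three housekeeping genes (ACTB, GAPDH, POLR2A), with up- or down-regulation fitted against DMSO. HepaRG cells dosed in duplicate for 48 h with 8 half-log concentrations up to 100 uM, vehicle 0.5% DMSO.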

Read-out in assay [4]: growth arrest and DNA damage 45 (GADD45G), GADD45G (gene 10912)
Kind of assay: LTEA_HepaRG_GADD45G: Life Technologies and Expression Analysis (LTEA) Assay for growth arrest and DNA damage 45 (GADD45G) using HepaRG (AID 2283499). Summed up: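 Human hepatic HepaRG line treated 48 h with chemicals (eight concentrations, half-log steps from 100 uM); transcript induction or repression of GADD45G scored by qRT-PCR versus DMSO vehicle.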

Read-out in assay [5]: Glutamate-cysteine ligase regulatory (GCLM), GCLM (gene 2730)
Kind of assay: LTEA_HepaRG_GCLM: Life Technologies and Expression Analysis (LTEA) Assay for Glutamate-cysteine ligase regulatory (GCLM) using HepaRG (AID 2283500). An outline of the steps:
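Endpoint is GCLM transcript level by qRT-PCR, normalized to three housekeeping genes, after 48 h chemical exposure of human HepaRG cells (0.5% DMSO vehicle, top 100 uM, half-log dilutions). Fitting was bidirectional relative to DMSO.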

Read-out in assay [6]: Heat shock 70 kDa protein 1 (HSPA1A), gene 3303
Put plainly: LTEA_HepaRG_HSPA1A: Life Technologies and Expression Analysis (LTEA) Assay for Heat shock 70 kDa protein 1 (HSPA1A) using HepaRG (AID 2283502). Summed up:
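Cells were plated and cultured for 48 h, then switched to serum-free induction medium. Chemicals were added at eight half-log concentrations up to 100 uM for 48 h. RNA was then isolated and HSPA1A measured by qRT-PCR with bidirectional curve fitting against DMSO.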

Read-out in assay [7]: Hypoxia-inducible factor 1-alpha (Homo sapiens) (UniProt Q16665)
Put plainly: LTEA_HepaRG_HIF1A: Life Technologies and Expression Analysis (LTEA) Assay for Hypoxia-inducible factor 1 (HIF1A) Trancription factor using HepaRG (AID 2283503). An outline of the steps:
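HIF1A transcript level read by qRT-PCR (ACTB, GAPDH, POLR2A normalization) after 48 h chemical exposure of HepaRG cultures. Eight half-log concentrations, top 100 uM, 0.5% DMSO vehicle, duplicates; bidirectional curve fit against DMSO baseline.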

Read-out in assay [8]: 3-Hydroxy-3-Methylglutaryl-CoA Synthase 2 (HMGCS2), HMGCS2 (gene 3158)
Put plainly: LTEA_HepaRG_HMGCS2: Life Technologies and Expression Analysis (LTEA) Assay for 3-Hydroxy-3-Methylglutaryl-CoA Synthase 2 (HMGCS2) using HepaRG (AID 2283504). Summed up: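 Expression of HMGCS2 in human HepaRG liver cells is measured by qRT-PCR 48 h after dosing (highest 100 uM, half-log series, 0.5% DMSO). Values come from bidirectional concentration-response fitting with DMSO as baseline.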

Read-out in assay [9]: Insulin Like Growth Factor 1 (IGF1), IGF1 (gene 3479)
Kind of assay: LTEA_HepaRG_IGF1: Life Technologies and Expression Analysis (LTEA) Assay for Insulin Like Growth Factor 1 (IGF1) using HepaRG (AID 2283506). An outline of the steps: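 Cells are thawed, plated and cultured 48 h, then exposed in duplicate to chemical (highest 100 uM, half-log steps, 0.5% DMSO) for another 48 h. Total RNA is analysed by Fluidigm qRT-PCR for IGF1 expression relative to vehicle.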

Read-out in assay [10]: Intercellular Adhesion Molecule 1 (ICAM1), ICAM1 (gene 3383)
Put plainly: LTEA_HepaRG_ICAM1: Life Technologies and Expression Analysis (LTEA) Assay for Intercellular Adhesion Molecule 1 (ICAM1) using HepaRG (AID 2283507). An outline of the steps:
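Gain or loss of transcript in HepaRG hepatic cells is quantified by qRT-PCR after 48 h chemical exposure (up to 100 uM, half-log steps), with DMSO as baseline.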

Read-out in assay [11]: Insulin-like growth factor-binding protein 1 (IGFBP1), IGFBP1 (gene 3484)
Kind of assay: LTEA_HepaRG_IGFBP1: Life Technologies and Expression Analysis (LTEA) Assay for Insulin-like growth factor-binding protein 1 (IGFBP1) using HepaRG (AID 2283508). An outline of the steps: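 mRNA induction or loss was quantified by qRT-PCR after 48 h chemical exposure of human HepaRG cells, with 0.5% DMSO as vehicle and baseline. Concentration-response over eight points up to 100 uM.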

Read-out in assay [12]: Interleukin 6 (IL6), IL6 (gene 3569)
Kind of assay: LTEA_HepaRG_IL6: Life Technologies and Expression Analysis (LTEA) Assay for Interleukin 6 (IL6) using HepaRG (AID 2283509). An outline of the steps:
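Transcript levels, normalized to three housekeeping genes, were quantified by qRT-PCR after 48 h chemical treatment of HepaRG cells. Eight-point half-log series from 100 uM in 0.5% DMSO, duplicates. Fitted both directions against DMSO baseline.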

Read-out in assay [13]: Interleukin 6 Receptor (IL6R), IL6R (gene 3570)
Put plainly: LTEA_HepaRG_IL6R: Life Technologies and Expression Analysis (LTEA) Assay for Interleukin 6 Receptor (IL6R) using HepaRG (AID 2283510).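 As to AC50: differentiated human HepaRG liver cells in serum-free induction medium.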 Summed up:
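Cells were thawed, plated and cultured 48 h, then medium was changed to serum-free induction medium. Chemicals were added in duplicate (100 uM top, half-log steps, 0.5% DMSO) for 48 h. Lysates were analyzed by qRT-PCR for IL6R expression.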

Read-out in assay [14]: Potassium channel subfamily K member 1 (KCNK1), KCNK1 (gene 3775)
Kind of assay: LTEA_HepaRG_KCNK1: Life Technologies and Expression Analysis (LTEA) Assay for Potassium channel subfamily K member 1 (KCNK1) using HepaRG (AID 2283511). An outline of the steps:
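KCNK1 transcript measured by TaqMan qRT-PCR against three housekeeping genes, after HepaRG cells were treated 48 h with eight half-log concentrations (top 100 uM, 0.5% DMSO). Curves fitted bidirectionally relative to vehicle.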

Read-out in assay [15]: Keratin 19 (KRT19), KRT19 (gene 3880)
Put plainly: LTEA_HepaRG_KRT19: Life Technologies and Expression Analysis (LTEA) Assay for Keratin 19 (KRT19) using HepaRG (AID 2283512). Summed up: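 Gene-expression endpoint in the human liver line HepaRG after 48 h exposure to up to 100 uM test chemical with 0.5% DMSO vehicle; KRT19 mRNA by qRT-PCR, analyzed bidirectionally versus DMSO.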

Read-out in assay [16]: JUN Transcription Factor, JUN (gene 3725)
Put plainly: LTEA_HepaRG_JUN: Life Technologies and Expression Analysis (LTEA) Assay for JUN Transcription Factor using HepaRG (AID 2283513). Summed up: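 Read-out is JUN transcript level by TaqMan qRT-PCR, normalized to ACTB, GAPDH and POLR2A, after 48 h chemical treatment of HepaRG cells. Concentration-response spanned eight half-log points up to 100 uM in 0.5% DMSO.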

Read-out in another assay: HGF (gene 3082)
Kind of assay: LTEA_HepaRG_HGF: Life Technologies and Expression Analysis (LTEA) Assay for Hepatocyte Growth Facto (HGF) using HepaRG (AID 2283505). Summed up: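 Gain or loss of HGF mRNA in human HepaRG liver cells after 48 h chemical exposure; eight concentrations up to 100 uM with 0.5% DMSO vehicle, quantified by TaqMan qRT-PCR.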

A word on the AC50: it is the concentration at which the activity in the assay is half-maximal.

SMILES strings stand for the structures. The source made the active and inactive calls. The calls were made as follows: active = hit-call score of the fitted dose curve at least 0.9, where 1 is the maximum; inactive = score below 0.9.

Chain of Hypoxia-inducible factor 1-alpha (Homo sapiens) (Q16665 whole entry, looked up): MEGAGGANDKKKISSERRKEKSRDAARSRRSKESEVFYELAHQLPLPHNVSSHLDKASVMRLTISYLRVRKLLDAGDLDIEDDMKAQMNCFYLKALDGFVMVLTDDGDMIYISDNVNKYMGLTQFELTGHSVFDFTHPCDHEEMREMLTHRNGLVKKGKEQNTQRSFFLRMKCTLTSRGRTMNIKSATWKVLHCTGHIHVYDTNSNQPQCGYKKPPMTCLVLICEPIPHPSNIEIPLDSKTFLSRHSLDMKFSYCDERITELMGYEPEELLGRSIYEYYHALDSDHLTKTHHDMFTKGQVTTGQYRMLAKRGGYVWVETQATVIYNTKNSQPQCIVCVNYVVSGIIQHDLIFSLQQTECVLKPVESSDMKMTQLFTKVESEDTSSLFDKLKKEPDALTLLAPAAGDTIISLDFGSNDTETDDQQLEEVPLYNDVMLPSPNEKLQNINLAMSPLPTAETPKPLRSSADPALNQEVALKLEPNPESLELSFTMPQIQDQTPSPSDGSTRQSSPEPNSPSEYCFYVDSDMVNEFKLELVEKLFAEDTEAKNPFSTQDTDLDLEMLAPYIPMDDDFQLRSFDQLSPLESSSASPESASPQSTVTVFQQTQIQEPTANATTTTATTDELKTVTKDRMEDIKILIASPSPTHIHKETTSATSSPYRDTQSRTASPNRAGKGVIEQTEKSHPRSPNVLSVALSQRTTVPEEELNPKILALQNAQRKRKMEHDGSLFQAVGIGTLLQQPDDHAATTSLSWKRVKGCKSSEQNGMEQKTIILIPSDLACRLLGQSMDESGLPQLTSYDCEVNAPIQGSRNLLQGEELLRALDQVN

On to `CCCOC(=O)NCCCN(C)C`, for which the compound was called inactive in [1], in assay [2], in assay [3], in assay [4], in [5] and in assay [6]. The compound was classed as inactive in assay [7], in assay [8], in [9], in [10], in [11] and in [12]. Besides, the call in assay [13], in assay [14], in assay [15] and in assay [16] was inactive.
Turning to `CCSC(=O)N(CC(C)C)CC(C)C`, the compound was classed as inactive in [1], in assay [2], in assay [3], in assay [4], in assay [5] and in assay [6]. Also, the result (in [7]; in assay [8]; in the assay with HGF (gene 3082); in [9]; in assay [10]; in assay [11]) was inactive. For the same compound, the outcome in [12], in assay [13], in assay [14], in assay [15] and in [16] was inactive.
On to `CCCCC(CC)COC(=O)c1ccccc1C(=O)O` (stereo unspecified), for which the half-maximal activity concentration (AC50) in [1] and in [9] was 50.8 µM (active) throughout. Further, the compound was classed as inactive in assay [2], in assay [3], in assay [4], in assay [5], in [6] and in [7]. In addition, the outcome (in assay [8]; in the assay with HGF (gene 3082); in [10]; in assay [11]; in assay [12]; in assay [13]) was inactive. For the same compound, the compound was called inactive in [14], in assay [15] and in assay [16].
Turning to `CCCCCCC(C)OC(=O)COc1nc(F)c(Cl)c(N)c1Cl` (stereo unspecified), the call in [1], in assay [2], in assay [3], in assay [4], in assay [5] and in [6] was inactive. In addition, the result (in assay [7]; in assay [8]; in the assay with HGF (gene 3082); in assay [9]; in [10]; in [11]) was inactive. Also, the outcome in [12], in assay [13], in assay [14], in assay [15] and in [16] was inactive.
Consider `Oc1ccc(C(c2ccc(O)cc2)C(Cl)(Cl)Cl)cc1`, for which the result in [1], in [5], in assay [9] and in assay [14] was inactive. In addition, the concentration at half-maximal activity (AC50) was 78.2 µM (active) in assay [2]; 77.2 µM (active) in assay [3]; 78.9 µM (active) in [4]; 94.5 µM (active) in assay [6]; 79.5 µM (active) in assay [7]; 92.8 µM (active) in [8]. Besides, the AC50 with HGF (gene 3082) was 83.7 µM (active); in [10] it was 79.3 µM (active); in assay [11], 88.5 µM (active); in assay [12] it was 77.1 µM (active); in [13] it was 87.8 µM (active); in assay [15], 50 µM (active). Also, in assay [16], the AC50 was 91.7 µM (active).
Regarding `O=C(c1ccccc1)C1CCCCC1`, the compound was called inactive in assay [1], in [2], in assay [3], in assay [4], in [5] and in assay [6]. Further, the result (in assay [7]; in assay [8]; in the assay with HGF (gene 3082); in assay [9]; in assay [10]; in [11]) was inactive. The outcome in assay [12], in [13], in assay [14], in assay [15] and in assay [16] was inactive.
